# Results published in PubChem BioAssay AID504333 (National Center for Advancing Translational Sciences (NCATS), 2011).
# Among all 360,000 compounds or so, about 16,000 (4.4%) were called active. About 9% were inconclusive and are not listed. The sample holds actives, similar compounds and a random draw of the others, so the mix is not that of the screen. Calls follow the shape of the dose curve; as a rule, active = well fitted inhibition curve with a large enough effect; inconclusive = small, poorly fitted or top-dose-only effect; inactive = no such curve, though single readings can be large or run the other way.
# Molecular target: Bromodomain adjacent to zinc finger domain protein 2B (Homo sapiens) (UniProt Q9UIF8)
# Sequence (Q9UIF8 whole entry, looked up, the tested form may be a part): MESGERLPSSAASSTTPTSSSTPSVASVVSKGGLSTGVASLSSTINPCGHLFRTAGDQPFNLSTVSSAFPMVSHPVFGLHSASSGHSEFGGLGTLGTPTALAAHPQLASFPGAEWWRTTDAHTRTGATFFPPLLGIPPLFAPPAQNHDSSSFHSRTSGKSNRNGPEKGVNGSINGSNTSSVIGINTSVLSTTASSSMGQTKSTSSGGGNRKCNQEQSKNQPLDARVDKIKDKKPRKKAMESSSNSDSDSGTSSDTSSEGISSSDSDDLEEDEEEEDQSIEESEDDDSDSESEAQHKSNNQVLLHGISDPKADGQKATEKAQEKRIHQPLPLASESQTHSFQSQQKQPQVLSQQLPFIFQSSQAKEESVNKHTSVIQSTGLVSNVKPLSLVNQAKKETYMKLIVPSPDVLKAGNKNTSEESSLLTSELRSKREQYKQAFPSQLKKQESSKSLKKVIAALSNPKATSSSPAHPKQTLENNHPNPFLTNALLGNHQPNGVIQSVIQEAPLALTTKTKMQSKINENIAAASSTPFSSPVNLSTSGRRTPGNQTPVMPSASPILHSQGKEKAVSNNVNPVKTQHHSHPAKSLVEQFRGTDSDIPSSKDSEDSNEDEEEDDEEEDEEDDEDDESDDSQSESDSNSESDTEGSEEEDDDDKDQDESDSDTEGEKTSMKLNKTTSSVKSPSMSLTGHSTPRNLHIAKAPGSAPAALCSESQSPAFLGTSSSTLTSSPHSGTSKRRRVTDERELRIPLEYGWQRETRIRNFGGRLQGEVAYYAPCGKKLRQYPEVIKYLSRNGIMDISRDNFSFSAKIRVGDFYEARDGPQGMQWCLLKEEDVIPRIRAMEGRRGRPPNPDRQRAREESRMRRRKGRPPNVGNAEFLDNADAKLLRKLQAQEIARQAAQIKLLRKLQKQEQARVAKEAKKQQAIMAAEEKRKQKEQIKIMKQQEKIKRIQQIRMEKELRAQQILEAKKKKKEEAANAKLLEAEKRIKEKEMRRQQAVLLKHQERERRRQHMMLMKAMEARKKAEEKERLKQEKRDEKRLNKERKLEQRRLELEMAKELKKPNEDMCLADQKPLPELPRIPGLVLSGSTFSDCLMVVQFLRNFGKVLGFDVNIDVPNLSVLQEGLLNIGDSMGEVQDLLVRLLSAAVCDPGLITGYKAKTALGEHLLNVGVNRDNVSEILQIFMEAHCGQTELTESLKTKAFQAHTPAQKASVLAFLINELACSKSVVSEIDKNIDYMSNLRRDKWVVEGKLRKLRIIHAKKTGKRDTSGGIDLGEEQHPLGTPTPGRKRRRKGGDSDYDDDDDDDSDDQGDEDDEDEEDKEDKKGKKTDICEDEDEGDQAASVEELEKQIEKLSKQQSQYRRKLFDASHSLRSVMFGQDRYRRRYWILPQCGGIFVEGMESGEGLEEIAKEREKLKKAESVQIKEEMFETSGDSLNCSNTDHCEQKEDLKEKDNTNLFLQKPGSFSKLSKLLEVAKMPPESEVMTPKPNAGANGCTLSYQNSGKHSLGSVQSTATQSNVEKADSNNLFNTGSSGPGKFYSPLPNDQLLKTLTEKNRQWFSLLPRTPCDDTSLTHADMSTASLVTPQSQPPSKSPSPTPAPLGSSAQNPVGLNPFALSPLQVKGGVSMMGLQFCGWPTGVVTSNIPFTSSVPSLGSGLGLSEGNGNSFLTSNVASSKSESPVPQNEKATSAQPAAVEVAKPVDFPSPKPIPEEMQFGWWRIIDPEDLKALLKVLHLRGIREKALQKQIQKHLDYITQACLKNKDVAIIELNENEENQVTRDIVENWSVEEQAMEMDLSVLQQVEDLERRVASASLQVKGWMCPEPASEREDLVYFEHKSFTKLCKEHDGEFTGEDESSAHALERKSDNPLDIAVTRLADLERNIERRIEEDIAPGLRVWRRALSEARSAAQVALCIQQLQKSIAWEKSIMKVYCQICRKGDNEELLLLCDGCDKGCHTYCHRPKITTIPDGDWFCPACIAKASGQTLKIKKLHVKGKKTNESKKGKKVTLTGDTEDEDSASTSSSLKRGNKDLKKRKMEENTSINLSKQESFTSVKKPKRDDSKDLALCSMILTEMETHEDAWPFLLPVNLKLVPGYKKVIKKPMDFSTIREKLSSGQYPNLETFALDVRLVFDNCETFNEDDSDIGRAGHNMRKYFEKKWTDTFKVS
# Assay: qHTS Assay for Inhibitors of BAZ2B; also: nearly all actives have a fitted effect of over 60% in size
# Settings: AlphaScreen BAZ2B-H3K14Ac peptide displacement; series mostly up to 114 µM; activity change, negative = inhibition: at the top concentration
# In short: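 Inhibition is scored as reduced AlphaScreen emission. The BAZ2B/b-H3(5-23)K14Ac complex (50 nM each) in PBS pH 7.4, 0.01% Tween-20 meets compound (up to 110 uM) for 30 min at RT before bead addition.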
# % is scaled to controls: 0 for no effect and ±100 for the full control effect; potency is read from the fitted curve at half-maximal effect.
SMILES,"activity change, negative = inhibition",Potency
COc1ccc(Cn2c(C(=O)O)c(CNCc3cccc(OC)c3)c3ccc(C)cc32)cc1,-35.5% (inactive),–
Cc1ccc(Cl)cc1NC(=O)COC(=O)CC(C)(C)C,-1.46% (inactive),–
O=C(CSc1nccn1-c1ccc(F)cc1)Nc1cccc2ccccc12,–,7.94 µM (active)
CCc1nnc(NS(=O)(=O)c2ccc(NC(=S)NC(=O)/C=C/c3cccs3)cc2)s1,–,50.1 µM (active)
COc1ccc(C2C=C(c3ccc(Br)cc3)Nc3nc(NS(C)(=O)=O)nn32)cc1 (configuration not stated),3.31% (inactive),–
CCOC(=O)c1cc(-c2ccccc2)n(-c2cccc(C(=O)Nc3cc(OC)cc(OC)c3)c2)c1C,-27.3% (inactive),–
CCc1ccc(NC(=O)CN2C(=O)CCSc3ccc(S(=O)(=O)N4CCCC4)cc32)cc1,-4.59% (inactive),–
Cc1cccc(-n2cnc(C(=O)Nc3cccnc3)c2)n1,-7.27% (inactive),–
COC(=O)c1ccc(NC(=O)CCc2c(C)nn(-c3ccc(N4CCCC4)nn3)c2C)cc1,-25.5% (inactive),–
Cc1ccc(Cl)cc1NC(=O)Cc1ccc(-n2c(C)nc3cccnc32)cc1,-5.91% (inactive),–
COc1cc(C(=O)Nc2ccc(-n3c(C)nc4ccccc4c3=O)cc2)cc(OC)c1OC,-14.7% (inactive),–
Cc1ccc(Nc2nc(N3CCOCC3)nc(N3CCOCC3)n2)cc1Cl,-13.2% (inactive),–
COc1ccc2c(c1)Cc1sc(NC(=O)c3ccccc3Br)nc1-2,-32.6% (inactive),–
COC(=O)c1ccc(/C=N/N2C(C)CCCC2C)cc1 (configuration not stated),–,56.2 µM (active)
O=C(N/N=C/c1ccc(Br)o1)c1cncc(Br)c1,-25.5% (inactive),–
Cc1cccc(OCCCC(=O)Nc2sc3c(c2C(N)=O)CCC(C)C3)c1 (configuration not stated),-8.35% (inactive),–
COc1ccc(C(=O)c2c(C)c(CCC#N)n3ccccc23)c(OC)c1,-17.9% (inactive),–
O=C1/C(=C/c2cccs2)SC(=S)N1C1CCS(=O)(=O)C1 (configuration not stated),–,22.4 µM (active)
Cc1ccccc1Nc1nc(N)nc(CSc2ccccc2)n1,-3.17% (inactive),–
O=C1CCCC(O)=C1N=Nc1ccc(S(=O)(=O)N2CCOCC2)cc1,–,79.4 µM (active)
O=C(NCCCN1CCOCC1)c1cc2c(s1)CCC2,2.51% (inactive),–
CC1CN(C(=O)N2CCC(C(=O)NCc3cccs3)CC2)c2ccccc2O1 (configuration not stated),-1.78% (inactive),–
CC(C)Cn1c(C2CC(=O)N(c3ccccc3Cl)C2)nc2ccccc21 (configuration not stated),-8.15% (inactive),–

SMILES,"activity change, negative = inhibition",Potency
Cc1cccc(NC(=O)c2ccc(F)c(S(=O)(=O)N(C)C3CCCCC3)c2)c1,0.102% (inactive),–
Cc1ccc(NC(=O)Nc2ccccc2)c(Br)c1,-9.4% (inactive),–
Cc1ccc(C(=O)NNC(=O)c2cccs2)cc1,18.9% (inactive),–
CCOC(=O)c1cc2c(=O)n3ccccc3nc2n(CC2CCCO2)c1=NC(=O)c1ccccc1F (configuration not stated),3.27% (inactive),–
Cc1nc2ccccc2nc1N/N=C/c1ccc(O)cc1O,–,25.1 µM (active)
O=C(CCn1c(=O)c2ccccc2n(Cc2ccc(Cl)cc2)c1=O)NCc1ccc2c(c1)OCO2,2.09% (inactive),–
COc1ccc2ccccc2c1CNCc1ccccn1,–,79.4 µM (active)
O=C(CSCc1ccc(Cl)cc1)N1CCN(Cc2ccc3c(c2)OCO3)CC1,-13.9% (inactive),–
COc1ccc(OC)c2[nH]c(=O)c(CCNC(=O)C(=O)c3c[nH]c4ccccc34)cc12,–,56.2 µM (active)
COc1cccc(C(=O)NC2(C(F)(F)F)C(=O)Nc3c2c(=O)[nH]c(=O)n3-c2ccc(C)cc2)c1 (configuration not stated),1.43% (inactive),–
Cc1cccc(C(=O)Nc2ccc(-c3nc4ncccc4o3)cc2C)c1,-1.15% (inactive),–
Cc1cc(/C=N/n2cnnc2)c(C)n1-c1cccc(C(=O)O)c1,–,35.5 µM (active)
CCN1/C(=C/C(=S)Nc2ccccc2)Sc2ccccc21,–,22.4 µM (active)
Cc1c(CNC(C)c2ccccc2)c(C(=O)O)c(C)n1Cc1c(F)cccc1Cl (configuration not stated),-35.7% (inactive),–
COC(=O)CCCC1=CC2=CC(=O)C(C)(OC(=O)c3cccs3)C(=O)C2=CN1CC1CC1 (configuration not stated),-30.3% (inactive),–
CCc1ccc(NC(=O)CN2C(=O)C(c3ccccc3)=NC23CCCCCC3)cc1,-1.33% (inactive),–
Cc1ccc(CSc2nc3ccsc3c(=O)n2CCC(C)C)cc1,78.6% (inactive),–
COc1ccc(CC(=O)N2CC(=O)Nc3ccc(Br)cc3C2c2ccc(F)cc2)cc1OC (configuration not stated),-14.3% (inactive),–
CC(OC(=O)CN1C(=O)COc2ccccc21)C(=O)NCc1ccc(F)cc1 (configuration not stated),13.9% (inactive),–
Clc1cccc(CN2COc3c(cc(Cl)c4cccnc34)C2)c1,–,28.2 µM (active)
O=C(CCC1CCCN(Cc2ccc(O)c(Cl)c2)C1)NCc1ccccc1F (configuration not stated),-15% (inactive),–
Cc1c(Br)c([N+](=O)[O-])nn1C(C)C(=O)Nc1nccs1 (configuration not stated),–,79.4 µM (active)
COc1ccc(-c2nnc3n2CCCCC3)cc1,0.531% (inactive),–

SMILES,"activity change, negative = inhibition",Potency
Cc1cc(Cl)ccc1OCCCC(=O)NCc1ccccn1,-6.56% (inactive),–
COc1ccc2c(c1)c(N1CCCC1=O)c(C(=O)Nc1ccc(OC)c(Cl)c1)n2C,-34.8% (inactive),–
COc1cccc(C2C(C(=O)Nc3ccc(C)cc3C)=C(C)Nc3c(C(=O)Nc4ccccc4)cnn32)c1 (configuration not stated),-0.431% [at 57.1 µM] (inactive),–
COc1ccccc1CNC(=O)c1ccc(CS(=O)(=O)c2ccccc2)o1,-5.07% (inactive),–
CN(CC(=O)Nc1ccccc1F)S(=O)(=O)c1ccc2c(c1)c(=O)n(C)c(=O)n2C,4.31% [at 57.1 µM] (inactive),–
COc1ccc(OCCn2cc(C(=O)C3CCCCC3)c3ccccc32)cc1,15.3% [at 57.1 µM] (inactive),–
CCC(C)c1ccc2oc(-c3ccc(NC(=O)c4cc5ccccc5o4)cc3)nc2c1 (configuration not stated),-1.68% (inactive),–
COc1ccccc1CNC(=O)c1ccc(CS(=O)c2ccccc2Cl)o1 (configuration not stated),-9.68% (inactive),–
COC(=O)COc1ccc2c(c1C)O/C(=C\c1ccco1)C2=O,–,50.1 µM (active)
CC(C)Cn1c(=O)c2ccccc2n2c(CCC(=O)N3CCN(c4cccc(Cl)c4)CC3)nnc12,-0.869% (inactive),–
CCOC(=O)N1CCc2c(sc3c2c(=O)n(-c2ccc(CC)cc2)c(=O)n3C)C1,2.66% (inactive),–
O=C(NCCc1ccccc1)c1cnc2sc(N3CCCC3)nn2c1=O,-19.6% (inactive),–
Cc1cccc(C(=O)Nc2ccc(S(=O)(=O)N3CCCCC3c3cccnc3)cc2)c1 (configuration not stated),-12.5% (inactive),–
O=C(CSc1nccn1Cc1ccc(F)cc1)NCc1ccccc1,-22% (inactive),–
CN(C(=O)COC(=O)c1nc(Cl)ccc1Cl)C1CCS(=O)(=O)C1 (configuration not stated),0.742% (inactive),–
COc1cc(CC(=O)Nc2nc(-c3ccc(F)c(F)c3)cs2)cc(OC)c1OC,-9.28% (inactive),–
Cc1cc(C(=O)N/N=C/c2cc([N+](=O)[O-])cc(C)c2O)n[nH]1,–,25.1 µM (active)
C=CCn1c2ccccc2c2nnc(SC(CC)C(=O)Nc3nc(C)c(C(=O)OCC)s3)nc21 (configuration not stated),0.0442% (inactive),–
O=C(COC(=O)c1cnc(Cl)c(Cl)c1)NCc1ccco1,–,50.1 µM (active)
CC1=C(C(=O)OCc2ccc(C)cc2)C(c2ccccc2Cl)CC(=O)N1 (configuration not stated),-7.46% (inactive),–
CCC(=O)Nc1nc(C)c(C(=O)Nc2cccc(Cl)c2)s1,-34.4% (inactive),–
Cn1cccc1/C=C1\SC(=S)N(NC(=O)c2ccc(Cl)cc2)C1=O,–,12.6 µM (active)
Cc1cccc(N2CCN(Cc3c(C)n(C)n(-c4ccccc4)c3=O)CC2)c1C,5.93% (inactive),–

SMILES,"activity change, negative = inhibition",Potency
COc1ccc(Cc2nc3ccc(C(=O)NCc4ccccc4Cl)cc3o2)cc1,-10.8% (inactive),–
C#CCOCCOCCOCCNc1nc(N2CCN(C(=O)[C@H](CCC(=O)O)n3cc(C(N)CO)nn3)CC2)nc(N2CCN(C(=O)[C@H](Cc3ccc(O)cc3)n3cc(C(N)[C@H](C)CC)nn3)CC2)n1 (some centres not stated),–,39.8 µM (active)
COc1ccc(NS(=O)(=O)c2cc3c4c(c2)CC(=O)N4CCC3)cc1Cl,-8% (inactive),–
CC(=O)c1c(C)n(-c2ccc(C)cc2)c2ccc(O)cc12,-3.54% (inactive),–
COc1ccc(Cc2nc3ccc(C(=O)NCc4ccccc4C)cc3o2)cc1,0.109% (inactive),–
CCc1ccc(-n2nc(C)c3c(C)cc(=O)n(CC(=O)Nc4ccc(F)cc4C)c32)cc1,-2.03% (inactive),–
CCc1nnc(SCc2c(F)cccc2Cl)c2cc3sccc3n12,-6.2% (inactive),–
CCCCOc1ccc(CNC(=O)c2ccc3c(c2)N(C)C(=O)C2CCCCN32)cc1 (configuration not stated),-23.3% (inactive),–
Cc1ccc(-n2[nH]c(C)c(/C=N/N3C(=O)c4cccc5cccc(c45)C3=O)c2=O)cc1,1.55% (inactive),–
COCCNC(=S)N1CCN(C)CC1,–,39.8 µM (active)
C[N+]1(CCNC(=O)/C=N/O)CCCCC1,–,79.4 µM (active)
COc1ccc(S(=O)(=O)c2c(Nc3ccc(C)cc3)sc(C(=O)c3ccc(C)cc3)c2N)cc1,-14.2% (inactive),–
O=C1c2ccccc2C2=Nc3ccccc3SC(c3ccccc3F)C12 (configuration not stated),–,8.91 µM (active)
Clc1ccccc1CSc1nnc(-c2ccco2)c(-c2ccco2)n1,–,14.1 µM (active)
CCCCN1C(=O)/C(=C/C=C2/C=Cc3ccccc3N2CC)SC1=S,-28.8% (inactive),–
COc1ccc(C(=O)Nc2nonc2-c2ccc(OC)c(OC)c2)cc1Cl,5.28% (inactive),–
CCCN(CCC)CCCNC(=O)Cn1ncc2c3ccccc3n(Cc3ccccc3)c2c1=O,-11.5% (inactive),–
Cc1ccc(SCC(=O)Nc2ccc3oc(-c4ccccc4C)nc3c2)cc1,3.57% (inactive),–
COc1ccc(NC(=O)c2sc(N)nc2-c2ccccc2)cc1,-2.58% (inactive),–
CSc1ncccc1C(=O)N1CCCC(CCC(=O)NCc2ccccc2F)C1 (configuration not stated),-0.331% (inactive),–
COc1ccc(CCNC(=O)c2ccc(-n3c(C)cc4c3CCCC4)cc2)cc1OC,-8.94% (inactive),–
CC(=O)Nc1cc(C(=O)NCc2ccc(F)cc2)ccc1Sc1ccc(F)cc1,-0.997% (inactive),–
Oc1c(Cl)cc(Cl)c(Cl)c1Cc1c(O)c(Cl)cc(Cl)c1Cl,–,50.1 µM (active)
